# Measurements reported in PubChem BioAssay (NCI).
# About 83,000 compounds went through this panel and 20% of them were active in at least one assay; those are over-represented in the sample as a whole.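 In brief: 96-well plates, 48 h treatment, single concentration, percent growth endpoint.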 Values without a mark were called inactive. Active and inactive are the calls of the source. Rule for the calls: active = growth percent below 10; inactive = the rest.
# Tests used:
# Test in all cases: NCI-60 one-dose screen, 48 h (100 = growth as untreated, 0 = no growth, -100 = all killed)
# Conditions in all cases: 10 µM unless noted
# NCI-H23 lung = test system: NCI-H23 lung
# NCI-H226 lung = test system: NCI-H226 lung
# NCI-H322M lung = test system: NCI-H322M lung
# HOP-62 NSCLC = test system: HOP-62 NSCLC
# NCI-H460 lung = test system: NCI-H460 lung
# HOP-92 NSCLC = test system: HOP-92 NSCLC
# NCI-H522 lung = test system: NCI-H522 lung
# A549/ATCC NSCLC = test system: A549/ATCC NSCLC
# 786-0 renal = test system: 786-0 renal
# COLO 205 colon = test system: COLO 205 colon
Compound,growth (NCI-H23 lung),growth (NCI-H226 lung),growth (NCI-H322M lung),growth (HOP-62 NSCLC),growth (NCI-H460 lung),growth (HOP-92 NSCLC),growth (NCI-H522 lung),growth (A549/ATCC NSCLC),growth (786-0 renal),growth (COLO 205 colon)
O=C(Cc1cccc(OC(F)(F)F)c1)Nc1ccc(CCCCc2nnc(NC(=O)Cc3ccccn3)s2)nn1,80.3%,60.6%,39.8%,74.5%,74.2%,-4.64% (active),44.3%,43.2%,46.3%,88.8%
COc1cc2nc3sc(C(=O)Nc4ccc(C(=O)OC(C)C)cc4)c(C(=O)Nc4ccc(Cl)cc4C)n3c(=O)c2cc1OC,72.1%,103%,68.5%,67.2%,22.7%,32.5%,98.7%,52%,53.6%,45.8%
CNC(=O)c1cc(Oc2ccc3c(c2)sc2nc(-c4ccc(OC)cc4)cn23)ccn1,41.2%,61.6%,56.7%,19.4%,6.83% (active),35%,38.1%,15.9%,29.3%,0.159% (active)
COc1ccc2c(c1)CCc1[nH]nc(-c3cc(OC)c(OC)c(OC)c3)c1-2,12.7%,41%,47%,12.9%,3.92% (active),32.8%,-22.3% (active),5.04% (active),3.88% (active),-64.6% (active)
CC[C@]12C=CCN3CC[C@@]4(c5ccc(OC)cc5N(C)[C@H]4[C@@](O)(C(=O)OC)[C@@H]1OC(=O)CCC[P+](c1ccccc1)(c1ccccc1)c1ccccc1)[C@@H]32,-8.66% (active),14%,35.6%,2.56% (active),6.11% (active),-40% (active),-35.4% (active),13.4%,20.6%,-87.9% (active)
O=C1/C(=C\c2ccccn2)c2ccccc2N1c1c(Cl)cccc1Cl,13%,25.2%,61.4%,23.3%,-29.3% (active),-7.93% (active),36.8%,50.3%,-81.4% (active),-16.1% (active)
Nn1c(=O)c(=O)[nH]c2c(cnn2-c2ccccc2)c1=O,108%,94.2%,108%,86.2%,117%,106%,96.2%,101%,103%,121%
O=C1/C(=C\c2cccc3nccnc23)SC(=S)N1CCc1ccc(O)cc1,93.7%,95.4%,96.4%,99.5%,105%,-0.0093% (active),81.9%,100%,94.8%,118%
COc1ccc(-c2nc(-c3cn(C)c4ncccc34)cs2)cc1,11.1% [100 µM],2.9% [100 µM] (active),1.44% [100 µM] (active),-49.5% [100 µM] (active),-43% [100 µM] (active),-40.4% [100 µM] (active),20.1% [100 µM],12.4% [100 µM],-30.9% [100 µM] (active),-49.8% [100 µM] (active)
N#CC1=C(N)Oc2ccc3ccccc3c2C1c1ccc([N+](=O)[O-])cc1 (stereo not given),78.2%,87.4%,89.3%,81.8%,93.3%,121%,73.5%,93.7%,88.1%,102%
Cc1ccc(-c2csc(N(C(=O)N3CCN(c4cc5c(cc4F)c(=O)c(C(=O)O)cn5C4CC4)CC3)c3ccccc3)n2)cc1,-0.349% (active),7.91% (active),4.96% (active),4.78% (active),5.91% (active),-18% (active),-0.464% (active),13.7%,4.6% (active),8.13% (active)
CC1(C)[C@@H](O[C@@H]2OC[C@@H](O[C@@H]3O[C@H](CO)[C@@H](O)[C@H](O)[C@H]3O[C@@H]3OC[C@@H](O)[C@H](O)[C@H]3O)[C@H](O)[C@H]2O[C@@H]2O[C@H](CO)[C@@H](O)[C@H](O)[C@H]2O)CC[C@]2(C)[C@H]3CC[C@]45OC[C@@]6(CC[C@](C)(C=O)C[C@H]64)[C@H](O)C[C@@]5(C)[C@]3(C)CC[C@@H]12,-55.1% (active),-65.2% (active),-86.9% (active),-82.9% (active),-63% (active),-63.7% (active),-89.7% (active),-73.6% (active),-75% (active),-93.9% (active)
CC(=O)OC(c1ccccc1)C1CCOC1=O (stereo not given),93.8%,93.6%,106%,99.2%,109%,93.2%,78.1%,99%,94.8%,170%
CN(C)CCCNC(=O)c1cncnc1Nc1ccc(OCc2cccc(F)c2)c(Cl)c1,61.5%,89%,4.56% (active),-56% (active),-75.1% (active),24.6%,-60.4% (active),-58% (active),-78.7% (active),-71.3% (active)
COc1ccc(/C=C(/c2ccccc2)[N+](=O)[O-])c(OC)c1,21.1%,59.9%,46.1%,4.17% (active),2.72% (active),-25.4% (active),-13.2% (active),7.88% (active),-66.1% (active),-26.9% (active)
Cc1ccc(C(=O)Nc2cccc(C#Cc3cccc4[nH]nc(N)c34)c2)cc1C(F)(F)F,51.8%,55.8%,79.2%,58.7%,75.6%,63.8%,60.2%,67.5%,62.6%,40.2%
C=C(C)[C@@H]1CCC[C@]2(C(=O)N3CCN(C)CC3)CC[C@]3(C)[C@@H](CC[C@@H]4[C@@]5(C)CC/C(=N\NC(=O)c6ccncc6)C(C)(C)[C@@H]5CC[C@]43C)[C@@H]12,93.3%,101%,93.7%,96.9%,88%,107%,98.3%,99.5%,93.6%,99.1%
CC1(C)CC[C@]2(CO)CC[C@]3(C)[C@H](CC[C@@H]4[C@@]5(C)CCCNC(C)(C)[C@@H]5CC[C@]43C)[C@H]2[C@H]1O,88.1%,103%,93.8%,98%,11.7%,83.8%,92.1%,73%,96.7%,0.611% (active)
O=C(N=Nc1c(O)[nH]c2ccccc12)Nc1ccc(F)cc1,96.8%,91.7%,93.8%,83.2%,108%,94%,78.5%,87.5%,97.3%,103%
COc1ccc(CCN2C(=O)/C(=C/c3ccc(C4Oc5ccccc5C5CC(c6ccccc6)=NN54)cc3)SC2=S)cc1 (stereo not given),100%,105%,108%,98.1%,110%,111%,96%,108%,106%,107%
Cc1ccc(CNc2c3ccccc3nc3ccccc23)cc1,29.3%,41.5%,39.7%,43.7%,8.75% (active),3.24% (active),49%,26.1%,25.4%,0.281% (active)
COc1cccc(/C=N/NC(=O)c2ccccc2N2CCCC2)c1O,53.3%,71.7%,49.6%,46.9%,20.9%,47.6%,-34.1% (active),70.5%,53.4%,54.3%
CSC(SC)=C(C#N)c1nc2ccccc2s1,58.3%,59%,79.4%,72.5%,57.7%,-12.8% (active),6.27% (active),74.8%,61.8%,112%
CC(C)=CCNc1ncnc2c1ncn2C1OC(CO)C(O)C1O (stereo not given),-19.3% [1 mM] (active),-70.3% [1 mM] (active),-4.69% [1 mM] (active),-17.3% [1 mM] (active),2.5% [1 mM] (active),-77.2% [1 mM] (active),-54.2% [1 mM] (active),-8.25% [1 mM] (active),-31.4% [1 mM] (active),-6.05% [1 mM] (active)
COC1=C(C)C(=O)N2[C@@H]1[C@H](c1ccccc1)OC21C=CC(=O)C=C1,3.23% (active),-25.9% (active),81.8%,28.7%,89.4%,-11.7% (active),-69.3% (active),82.3%,-48.9% (active),-34.6% (active)
CCCCCCCCCCCCCCCCCCOc1ccccc1CC(=O)NCC[N+]1(C)CCCCC1,62.5%,74.2%,62.7%,59%,41.9%,19.9%,32.7%,51.2%,74.2%,23.6%
